The full list was thinned out, with hits kept by preference.
Tb PYK inh = inhibitors of Trypanosoma brucei pyruvate kinase | actives 0.12% (n = 410,000) | TbPYK enzyme, Kinase-Glo Plus ATP luminescence, 45 min | Q57TT1 | AID 624173 | Potency, µM (top dose mostly 76.8 µM), for the others: at the top dose activity, negative = inhibition, hits mostly inhibitors; further: potency means the concentration at half of the fitted maximal effect; on the % scale 0 is the no-effect control and ±100 the full control effect; nearly all actives have a fitted effect of over 50% in size
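ADP (130 uM final) triggers the TbPYK reaction after compound addition; incubation is 45 min at room temperature. Kinase-Glo Plus is then added and luminescence imaged. Normalized data are fitted to concentration-effect curves.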
Sm TGR inh = S. mansoni TGR enzyme inhibition; actives 3% (n = 360,000); Potency, µM (highest dose often 114 µM), for inactives: top-dose activity change, negative = inhibition, most hits filed as inhibitors; Q962Y6; purified TGR, DTNB reduction, TNB absorbance 405 nm; further: potency means the concentration at half of the fitted maximal effect; on the % scale 0 is the no-effect control and ±100 the full control effect; nearly all actives have a fitted effect of over 60% in size
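Kinetic colorimetric format: TGR-catalysed, NADPH-driven DTNB reduction monitored via TNB absorbance. Enzyme dispensed at 20 nM; compound exposure 15 min at room temperature before reaction start.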
Shiga toxin inh = blocks Shiga toxin action in Vero cells; Vero cells, Shiga toxin protein synthesis inhibition reporter; inhibition, % at 38.7 µM; actives 9.2% (n = 290,000); AID 2315; in the data active means inhibition mostly above about 28%, no sharp cut-off; inactive means mostly below about 43%; further: 0% is about no effect
LmPK inh = blocks Leishmania mexicana pyruvate kinase activity; purified LmPK, Kinase-Glo ATP luminescence, 1 h; Potency, µM (highest dose often 57.5 µM), without a hit: at the highest dose activity change, negative = inhibition, most hits filed as inhibitors; actives 0.37% (n = 290,000); further: potency means the concentration at half of the fitted maximal effect; on the % scale 0 is the no-effect control and ±100 the full control effect
Target sequence (Q27686 whole entry, looked up): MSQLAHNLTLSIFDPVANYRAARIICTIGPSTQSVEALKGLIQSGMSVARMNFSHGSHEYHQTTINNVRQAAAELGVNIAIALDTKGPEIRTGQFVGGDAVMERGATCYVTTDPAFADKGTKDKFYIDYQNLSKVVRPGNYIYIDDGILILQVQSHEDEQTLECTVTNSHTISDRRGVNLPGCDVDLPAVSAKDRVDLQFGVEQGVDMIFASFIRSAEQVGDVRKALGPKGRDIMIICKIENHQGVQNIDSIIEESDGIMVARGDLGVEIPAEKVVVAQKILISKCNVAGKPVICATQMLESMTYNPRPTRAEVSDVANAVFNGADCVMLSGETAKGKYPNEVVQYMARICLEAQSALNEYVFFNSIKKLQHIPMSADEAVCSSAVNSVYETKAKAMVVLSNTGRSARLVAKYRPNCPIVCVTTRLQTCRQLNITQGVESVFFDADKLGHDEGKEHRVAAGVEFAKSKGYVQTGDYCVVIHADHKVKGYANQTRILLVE
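Kinase-Glo luminescence read after 1 h RT reaction of 0.1 nM LmPK with 0.5 mM PEP and 0.1 mM ADP. Activity scaled between uninhibited and enzyme-free controls.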
FBPA Giardia inh = inhibitors of Giardia lamblia fructose-1,6-bisphosphate aldolase. actives 0.71% (n = 290,000). AID 2451. purified Giardia FBPA. Potency, µM (titrated, usually from 59.6 µM), without a hit: at the highest dose activity, negative = inhibition, hits mostly inhibitors. A8B2U2; further: potency means the concentration at half of the fitted maximal effect; on the % scale 0 is the no-effect control and ±100 the full control effect; nearly all actives have a fitted effect of over 55% in size
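40 nM FBPA preincubated 10 min at RT with compound (up to 57.5 uM final), then substrate plus GAPDH/TPI/NAD/arsenate coupling and diaphorase/resazurin added. Fluorescence read after 20 min at RT, 525/598 nm.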
CHX counter = counter-screen for Shiga toxin inhibitors: cycloheximide protein synthesis inhibition; cell reporter, cycloheximide protein synthesis inhibition counterscreen; max response, %; actives 12% (n = 300,000); in the data active means max response mostly above about 13%, no sharp cut-off; inactive means mostly below about 14%; further: read at 38.3 µM for the half of the compounds with a filed dose; 0% is about no effect
Numbers without * were called inactive; ? = inconclusive; / = no result shown; [ ] = dose if it differs, or a comment. Unless noted, the call rests on the fitted dose curve; in most records, active means well fitted curve in the direction sought with a large enough effect; inconclusive means small, poorly fitted or top-dose-only effect, or another doubt; inactive means no such curve, though single readings can be large; an effect the other way counts as inactive or inconclusive.

SMILES	Tb PYK inh	Sm TGR inh	Shiga toxin inh	LmPK inh	FBPA Giardia inh	CHX counter
CC[n+]1c(/C=C2\C=C(C)CC(C)(C)C2)sc2ccccc21	?	14µM*	-9	-2%	-27%	-3
CCC(=O)n1nc(-c2ccco2)nc1N	0%	-2%	37	-2%	6%	-2
COc1cc(COc2cc(N)c(Cl)cc2C(=O)CCC2CCN(CCNS(C)(=O)=O)CC2)cc(OC)c1	/	/	/	/	1%	/
CCc1ccc(/C=C2/SC(=S)N(CC(=O)Nc3nc4ccccc4s3)C2=O)cc1	-5%	3%	78*	-2%	0%	22*
CCOC(=O)N1CCN(Cc2cc(Cl)c3cccnc3c2O)CC1	3%	32µM*	29	7%	?	6
O=S(=O)(c1cccc(F)c1)N1CCN(S(=O)(=O)c2ccc3c(c2)OCCO3)CC1	/	/	17	/	/	3
COCCN=C1NN=C(c2cc(C)n(CC3CCCO3)c2C)CS1 (centres undefined)	-7%	-17%	29	-4%	-12%	-3
NC(=O)c1cccc(NC(=O)Nc2ccc(Cl)cc2)c1	1%	5%	22	-1%	14%	19*
N=C1/C(=C/c2ccc(OCc3ccccc3)cc2)C(=O)N=C2SC(CC(=O)N3CCOCC3)=NN12	0%	-8%	32	-5%	7%	15*
Cc1cc(N2CCC(C)CC2)n2nc(C)c(-c3ccccc3)c2n1	1%	0%	-10	-1%	14%	-1
CCOC(=O)c1cccnc1SCC(=O)NC(C)CC (centres undefined)	2%	-3%	-1	2%	9%	-5
CCCCC(=O)Nc1ccc(N2CCCC2)cc1	-4%	/	/	/	/	/
COc1cc(OC)cc(C(=O)Nc2ccc(N(C)C)c3ccccc23)c1	-15%	0%	-15	0%	0%	1
Cc1ccc(Cl)cc1N1CCN(C(=O)Cn2cnc3nc4c(cc3c2=O)CCCC4)CC1	4%	-4%	/	/	/	/
Cc1ccc(CN2CCN(CCCc3ccccc3)CC2CCO)cc1 (centres undefined)	-20%	-1%	-10	-4%	8%	1
COc1ccc2c(c1)Cc1sc(NC(C)=O)nc1-2	?	56µM*	72*	-30%	?	40*
Cc1ccc(CCNC(=O)C23C[C@H]4C[C@@H](C2)CC(n2nnc(C)n2)(C4)C3)cc1	-6%	2%	59	-1%	3%	41*
CCOc1ccc(NC(=O)c2[nH]c(C)c(C(C)=O)c2C)cc1	1%	0%	43*	-6%	-1%	31*
COc1ccc(/C(C)=N/Nc2ccccc2Cl)c(O)c1	11%	14µM*	48*	-16%	-6%	37*
CN(C)C(=O)CSc1nnc([C@@H](N)Cc2ccccc2)o1	-12%	4%	-4	-5%	10%	0
Clc1cccc2sc(N3CCCCC3)nc12	-1%	-9%	82*	-6%	-1%	32*
COc1ccc2c(c1)-c1nc(NC(=O)c3ccco3)sc1CC2	-1%	6%	121*	0%	-7%	49*
CC1C/C(=C/c2ccco2)C(=O)/C(=C/c2ccco2)C1 (centres undefined)	/	1.4µM*	-2	9%	?	-1
COC(=O)c1ccc2c(=O)n(CCCCCC(=O)N3CCN(c4ccc(Cl)cc4)CC3)c(=O)[nH]c2c1	5%	5%	/	/	/	/
N#CC1=C2Sc3ccccc3N2CCCC1=O	1%	2%	22	2%	14%	31
SMILES	Tb PYK inh	Sm TGR inh	Shiga toxin inh	LmPK inh	FBPA Giardia inh	CHX counter
O=Cc1ccc(OCC(=O)N2CCOCC2)cc1	-8%	-2%	-7	1%	2%	-1
CC(=O)c1ccc(N2CCN(C(=O)CCS(=O)(=O)c3ccc4c(c3)oc(=O)n4C)CC2)cc1	1%	0%	/	/	/	/
O=C(COC(=O)/C=C/c1ccccc1)NC1CCS(=O)(=O)C1 (centres undefined)	3%	-2%	/	/	/	/
Cc1onc(-c2ccccc2)c1-c1ccnn1S(=O)(=O)c1ccc(Cl)cc1	2%	-1%	88*	2%	-14%	44*
Cc1cc(C)cc(NC(=O)C2CCN(C(=O)[C@@H]3Cc4ccccc4CN3)CC2)c1	?	-7%	17	1%	-18%	-3
CCOC(=O)C1=CCN(S(=O)(=O)c2ccc(C)cc2)C1c1ccccc1F (centres undefined)	-7%	/	/	/	/	/
COC(=O)c1cc(CNC(=O)CCCSc2ccccc2)ccc1OC	3%	3%	21	1%	-6%	23*
CCCn1c(C)nc2c(NCc3ccccc3)nc(C)nc21	/	/	/	/	0%	/
[O-]/C(=C(\C(=S)Nc1cccc2ccccc12)[n+]1ccccc1)c1ccc(OC(F)F)cc1	0%	-7%	-5	18%	22µM*	10
O=Cc1ccccc1OCCOc1ccc([N+](=O)[O-])cc1	-6%	0%	43	1%	0%	26*
CN(CC1CCOCC1)C(=O)CC1C(=O)NCCN1Cc1cccc(C(F)(F)F)c1 (centres undefined)	-7%	45µM*	3	-5%	?	0
Cn1cccc1C(=O)N1CCC2(CCCN(c3ncccn3)C2)CC1	4%	/	/	/	6%	/
O=C(COC(=O)c1ccccc1NC(=O)c1ccco1)Nc1ccc2c(c1)OCO2	-13%	-4%	59	0%	7%	17*
COc1ccc(C(=O)c2ccc(O)cc2)c(O)c1O	/	/	/	/	22µM*	/
CCc1ccc(N2C(=O)CC(N3CCC(C(=O)OC)CC3)C2=O)cc1 (centres undefined)	1%	56µM*	-4	-4%	3%	-1
COc1cc(C(C)=O)ccc1OCC(=O)N1CCc2ccccc2C1	1%	-2%	-3	1%	-1%	-3
CCOc1ccc(C(CC(=O)O)NC(=O)C(c2ccccc2)c2ccccc2)cc1OC (centres undefined)	-7%	-9%	/	/	/	/
CCN(C(=O)CSc1nc2ccccc2o1)c1c(N)n(Cc2ccccc2)c(=O)[nH]c1=O	3%	-5%	/	/	/	/
CNC(=O)/C(C#N)=C/c1ccc(-c2ccc(Cl)cc2)o1	-6%	1%[57.1 µM]	76*	-1%	3%	28*
CNc1ncnc2c1ncn2[C@H]1CN(Cc2cccc3ccccc23)C[C@@H](CO)O1	0%	/	/	/	/	/
Cc1cccc(Nc2nc3ccccc3s2)c1C	-2%	-1%	100*	-11%	-4%	49*
O=C1C(C=NCc2ccncc2)=C(O)c2ccccc21	2%	-2%	102	6%	4%	49*
CC(OC(=O)c1cc2ccccc2cc1O)C(=O)Nc1ccc(S(N)(=O)=O)cc1 (centres undefined)	-3%	-15%	-9	1%	-28%	-1
